Records with an inconclusive call do not appear. A call without a number means that no potency is given here. Activity calls are given as the source filed them. The call rests on the fitted dose curve; in most records, active means well fitted cell-killing curve with a large enough effect; inconclusive means small, poorly fitted or top-dose-only effect; inactive means no such curve, though single readings can be large or run the other way.
Potency means the concentration at half of the fitted maximal effect.

This experiment can be described thus: qHTS of pediatric cancer cell lines to identify multiple opportunities for drug repurposing: Primary screen for Rh41 cells (AID 1347108). Further: nearly all actives have a fitted effect of over 70% in size. To be noted: Rh41 rhabdomyosarcoma viability, CellTiter-Glo luminescence, 48 h; series mostly up to 46 µM. An excerpt:
Drug repurposing or repositioning has been offered as a strategy for drug development in oncology programs. This approach has special potential for childhood cancers and other rare or orphan diseases, where the expected return on new drug development has been a disincentive to pharmaceuticals. […] In this project we exploit the poly-pharmacology of drugs to discover new indications via phenotypic screening of a panel of 19 well-characterized cell lines derived from solid tumors seen in children and adolescents. The goal is to identify approved drugs with previously unrecognized anticancer properties that has the potential to reveal new mechanisms and biological processes involved in carcinogenesis or drug resistance. We employed a titration-based paradigm (quantitative high-throughput screening or qHTS), where all compounds were tested at multiple concentrations for their effect on cell viability. Concentration-response curves (CRCs) were derived directly from the primary screen, and both potency and efficacy values were used to identify compounds with robust bioactivity profiles. We screened the NIH Chemical Genomics Center (NCGC) Pharmaceutical Collection (NPC) and Mechanism Interrogation Plate (MIPE) small molecule collections of approved and investigational compounds against these cell lines; and measured metabolically active cells after 48 hours of compound treatment as a proxy for cell viability. […] Assay Submitter: Nathalia J. Martinez, National Center for Advancing Translational Sciences, National Institutes of Health, Rockville, MD, USA; email: natalia.martinez@nih.gov Shen, M et al. Quantitative high-throughput phenotypic screening of pediatric cancer cell lines identifies multiple opportunities for drug repurposing. Oncotarget 2017 Dec 19;9(4):4758-4772. PMID 29435139.
The cells were obtained from University of North Carolina (UNC), Pediatric Preclinical Testing Program (PPT), and Coriell Institute (CI). qHTS cell viability assay: Cells were assayed in growth media at a density of 500-1,000 cells/well. Five microliters of cells were dispensed into 1,536-well, white, solid-bottom, TC-treated plates (Greiner Bio One) using a multidrop dispenser and incubated at 37 degrees C, 5% CO2, under a humidified atmosphere for 5 hours. Twenty-three nanoliters of compounds and controls (neutral control DMSO or positive control bortezomib at final concentration of 2.3 µM) were subsequently transferred by Kalypsys pintool. For primary screens, the MIPE collection was tested at 11-point dilutions (final concentrations range from 0.78 nM to 46 µM) and the NPC collection at 8-point dilutions (final concentrations range from 0.59 nM to 46 µM). Compounds tested in follow-up screens were assayed at 11-point dilutions. Cells were incubated for 48 hours, followed by addition of 3 µL of CellTiter-Glo (Promega). After a 15 min incubation at room temperature, samples were analyzed for luminescence intensity using a ViewLux High-throughput CCD imager equipped with clear filters.
Background: Quantitative high-throughput screening tests each substance at several concentrations.
Consider `Clc1ccc(CCC(Cn2ccnc2)Sc2c(Cl)cccc2Cl)cc1` (stereo not given), for which the Potency entry is “inactive”. `Cc1ccc(-c2nc3ccc(C)cn3c2CC(=O)N(C)C)cc1`: the Potency entry is “inactive”. `C#CCN(C)[C@H](C)Cc1ccccc1`: the Potency result was “inactive”. For `CC(C)(N)Cc1ccc(Cl)cc1`, the Potency entry was “inactive”. In the case of `Clc1cccc(N2CCNCC2)c1`, the Potency entry is “inactive”. Next, `OCCOc1ccccc1`: “inactive”; `CNCC(O)c1ccc(O)cc1` (stereo not given): “inactive”.

As for `CCN(C(C)=O)c1cccc(-c2ccnc3c(C#N)cnn23)c1`, the Potency entry is “inactive”. Regarding `C=CCN1CC[C@]23c4c5ccc(O)c4O[C@H]2C(=O)CC[C@@]3(O)[C@H]1C5`, the Potency result was “inactive”. To `COc1ccccc1N1CCNCC1` belongs “inactive”.

Take `Cc1ccc2c(c1)C1CN(C)CCC1N2` (stereo not given): the Potency entry is “inactive”. On to `O=C1CC[C@@]2(O)[C@H]3Cc4ccc(O)c5c4[C@@]2(CCN3CC2CC2)[C@H]1O5`, for which the Potency entry is “inactive”.

Take `CCN(CC)CCOC(=O)C(O)(c1ccccc1)c1ccccc1`: the Potency entry is “inactive”. For `Cn1c(CCCC(=O)O)nc2cc(N(CCCl)CCCl)ccc21`, the Potency result was “inactive”.

Turning to `COc1ccc(C(=O)c2c(C)n(CCN3CCOCC3)c3ccccc23)cc1`, the Potency result was “inactive”. Regarding `NP(N)(=O)NC(=O)c1ccc(F)cc1`, the Potency entry is “inactive”. For `CC[C@@H](CO)NC(=O)[C@@H]1C=C2c3cccc4c3c(cn4C)C[C@H]2N(C)C1`, the Potency result was “inactive”. On to `CC(=O)[C@H]1CC[C@H]2[C@@H]3CC[C@H]4C[C@](C)(O)CC[C@]4(C)[C@H]3CC[C@]12C`, for which the Potency result is “inactive”.

For `CN1C[C@H](CNC(=O)OCc2ccccc2)C[C@@H]2c3cccc4c3c(cn4C)C[C@H]21`, the Potency result was “inactive”. `Oc1ccccc1-c1ccccc1`: the Potency result is “inactive”. As for `O=[N+]([O-])c1cc([As](=O)(O)O)ccc1O`, the Potency entry is “inactive”. Turning to `N#CC(C#N)=Cc1ccc(O)c(O)c1`, the Potency entry is “inactive”. Turning to `Fc1ccc(C(OCCN2CCN(CCCc3ccccc3)CC2)c2ccc(F)cc2)cc1`, the Potency is 20.9 µM (active).

Turning to `COc1ccc2c(c1OC)CN1CCc3cc4c(cc3C1C2)OCO4` (stereo not given), the Potency result was “inactive”. On to `CC1OC(C)OC(C)O1` (stereo not given), for which the Potency result was “inactive”. Regarding `Cc1ncc(CNC(=O)N(CCCl)N=O)c(N)n1`, the Potency entry was “inactive”.

As for `CC(C)(C)CC(C)(C)c1ccc(O)cc1`, the Potency result is “inactive”. Consider `Oc1ccc(Cl)cc1Cc1ccccc1`, for which the Potency entry is “inactive”. In the case of `CN1C(=S)CN=C(c2ccccc2)c2cc(Cl)ccc21`, the Potency entry was “inactive”. With `CC[N+]1(C)CCCC(OC(=O)C(O)(c2ccccc2)c2ccccc2)C1` (stereo not given), the Potency result was “inactive”.

As for `FC(F)(F)c1cccc(C2=CCN(CCc3ccc4ccccc4c3)CC2)c1`, the Potency entry is “inactive”. In the case of `Cc1ccc(S(=O)(=O)N[C@@H](CCCCN)C(=O)CCl)cc1`, the Potency result was “inactive”. Next, `O=P1(NCCCl)OCCCN1CCCl` (stereo not given): “inactive”; `COC[C@H]1OC(=O)c2coc3c2[C@@]1(C)C1=C(C3=O)C2CCC(=O)[C@@]2(C)C[C@H]1OC(C)=O` (stereo not given in full): 18.7 µM (active); `CN(C)CCN(C)CCc1ccc(Cl)c(Cl)c1`: “inactive”. `O=c1oc2ccccc2c(O)c1C(CC(O)c1ccc(-c2ccc(Br)cc2)cc1)c1ccccc1` (stereo not given): the Potency result is “inactive”. On to `Cc1cccc(C)c1NC1=NCCCS1`, for which the Potency entry is “inactive”. On to `Cc1cccc(C)c1NC(=O)CN1CCCC1=O`, for which the Potency entry was “inactive”. With `CCCN1CCC[C@@H]2Cc3[nH]ncc3C[C@H]21`, the Potency result is “inactive”. Regarding `C[C@]12C/C(=C/O)C(=O)C[C@@H]1CC[C@@H]1[C@@H]2CC[C@@]2(C)[C@H]1CC[C@]2(C)O`, the Potency result was “inactive”.

Values taken from PubChem BioAssay (NCATS).
